Dicer processing – inhibitors of human Dicer processing of pre-microRNA. Q9UPY3. cat-ELCCA pre-miR-21 Dicer processing, chemiluminescence; stronger effect = higher value. z-score at 25 µM. 47,000 compounds, 6% hits. AID 1347074; in the data active means z-score above about 3, passing the limit was not always enough;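 further: higher signal means more uncleaved substrate so more Dicer inhibition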
A number is an active result; 0 = inactive. This excerpt belongs to a sample that is enriched for hits.

SMILES	Dicer processing
O=C(Nc1ccc(OCc2ccccc2)cc1)Nc1ccc2ccccc2n1	0
C=CCOc1ccc(C2c3c(oc4cc(C)c(C)cc4c3=O)C(=O)N2CCCN(C)C)cc1OCC (configuration not stated)	0
N#CC(C(=O)c1cccc(C(F)(F)F)c1)=C1SCCCCS1	0
COc1ccc(S(=O)(=O)N2CCN(C3CCC(C)CC3)CC2)cc1 (configuration not stated)	0
Cc1ccc(S(=O)(=O)CCN(CCS(=O)(=O)c2ccc(C)cc2)c2ncccn2)cc1	0
Nc1ccc(Cl)cc1C(=O)NCc1cccs1	21
Cc1cc(C2(c3ccc(N)c(C)c3)CCCCC2)ccc1N	3.1
CN(C)/C=C1\N=C(c2cccnc2Oc2ccc(Cl)cc2)OC1=O	18.8
O=c1c2c(nc(NCCO)n1-c1ccccc1)-c1ccccc1CC21CCCC1	4.1
CCOC(=O)c1c(N)sc2c1CCC2	0
Cc1cc(C)c(S(=O)(=O)Nc2ccc(O)cc2)c(C)c1	0
O=C(OCCN1CCN(C2=NS(=O)(=O)c3ccccc32)CC1)c1cccc2ccccc12	3.25
Cc1nn(S(=O)(=O)c2ccc(Cl)cc2)cc1-c1nsc(Nc2ccccc2)n1	0
Ic1ccc(Sc2c(-c3ccccc3)nc3ccccn23)cc1	0
O=C(NC(=S)Nc1ccccc1Cl)c1ccc(F)cc1F	10
CN1C/C(=C\c2ccccc2)C(=O)/C(=C/c2ccccc2)C1	0
COC(=O)c1cc(=O)n2c(c1C(=O)c1cccs1)SCC2	6.85
O=C(Nc1cccnc1)c1cc2c(ccc3ccccc32)o1	0
Cc1ccc(-c2nc(NC(=O)c3ccc(C(F)(F)F)cc3)sc2C)cc1Cl	0
O=C1OC(/C=C/c2ccccc2)=NC/1=C/c1ccc(Cl)cc1	0
O=S(=O)(NCCc1ccccn1)c1ccc2c(c1)OCCCO2	0
O=C(NC1CCCC1)C1c2ccccc2Oc2ccccc21	4.3
COc1ccc(C2C(C#N)=C(N)Oc3cc(O)ccc32)cc1C (configuration not stated)	0
O=c1oc(-c2cccc(C(F)(F)F)c2)nn1-c1ncccc1C(F)(F)F	0
CCOC(=O)c1c[nH]c2ccc(C(F)(F)F)cc2c1=O	0
SMILES	Dicer processing
COc1ccccc1NS(=O)(=O)c1cccc(S(=O)(=O)c2ccc(Br)cc2)c1	0
CCOC(=O)NC(=S)NCCCN1CC(C)OC(C)C1 (configuration not stated)	0
CC1=CC(C)(C)N(C(=O)Nc2ccccc2)c2c(C)cc(C)cc21	0
COc1cccc(OC)c1C(=O)Oc1ccc2c(=O)c(Oc3ccccc3Br)coc2c1	0
Cc1ccc(OCc2nc(-c3ccncc3)no2)c(C)c1	0
COC(=O)C1=C(C)NC2=C(C(=O)CC(c3ccc(OC)cc3)C2)C1c1ccc(OC)cc1 (configuration not stated)	0
CCSCCOC(=O)C1=C(C)NC2=C(C(=O)CCC2)C1c1ccc(C(=O)OC)cc1 (configuration not stated)	0
Cc1nc2cc(Cl)ccc2c(=O)n1CC1CCCO1 (configuration not stated)	0
COc1ccc(C(=O)Oc2ccc3c(=O)c(Oc4ccccc4Br)coc3c2)cc1	0
O=C(CSc1nc2ccccc2nc1N1CCCC1)NC1CCCCC1	0
CC1=CC(C)(C)N(C(=O)NC2CCCCC2)c2ccccc21	0
CCOC(=O)Nc1ccc2c(c1)N(C(=O)N1CCN(C)CC1)c1ccccc1CC2	0
COc1ccccc1N1CC(C)(C)C(=O)NC1=S	6.2
Cc1sc2nc(C)n(/N=C/c3cccs3)c(=O)c2c1C	0
Cc1ccc(S(=O)(=O)Nc2ccnn2C)cc1	0
C=CCNc1nc(-c2ccccc2)cs1	0
CCN1C(=O)N(CC)C2C1NC(=O)N2C (configuration not stated)	0
OCCNc1ncnc2c1oc1ccccc12	0
CCOc1ccccc1C1CC(=O)NC(SCc2cccc3ccccc23)=C1C#N (configuration not stated)	0
Oc1ccccc1C=Nc1n[nH]c2ccccc12	3.49
COc1cccc(C(=O)NCCN2CCN(c3ccc(Cl)cc3)CC2)c1	3.86
CSc1nc2ccccc2c(=O)n1CCc1ccccc1	0
CC(=C/C(=O)O)/C(=C\c1ccncc1)C(=O)O	0
O=C(N/C=C/c1ccsc1)Sc1ccc(Cl)cc1	0
CN1C(=O)c2cccc3c(S(=O)(=O)NCC(=O)O)ccc1c23	3.08
SMILES	Dicer processing
CC1SC(c2cccnc2)N(c2ccc(Cl)cc2)C1=O (configuration not stated)	0
COc1ccc(S(=O)(=O)Nc2ccc3oc4c(c3c2)C(=O)CCC4)cc1	0
CCOC(=O)c1c(O)c2ccccc2[nH]c1=O	0
COc1ccc(NC(=O)Nc2nc(-c3ccc(C)c(Cl)c3)c(C)s2)cc1OC1CCCC1	0
Cc1cc(C)c2c(N)c(C(=O)NCc3ccco3)sc2n1	0
CC(=O)OC[C@H](OC(C)=O)[C@H](OC(C)=O)C12COC(=O)C(N1C(C)=O)C(C)(C)S2 (some centres not stated)	0
CCCC(NC1CCS(=O)(=O)C1)C(=O)O (configuration not stated)	0
COc1ccc(Oc2coc3cc(OC(=O)c4cccs4)ccc3c2=O)cc1	0
CCCc1c(Cc2c(F)cccc2Cl)c(=O)oc2cc(OS(C)(=O)=O)ccc12	0
COc1ccccc1-c1coc2cc(OC(=O)c3ccc(Cl)cc3)ccc2c1=O	0
C=CCN1C(=O)C(O)(CC(=O)c2ccc(C)cc2C)c2ccccc21 (configuration not stated)	0
CCOc1ccccc1C1C2=C(Nc3c1c(=O)[nH]c(=O)n3C)c1ccccc1C2=O (configuration not stated)	0
O=C(COc1ccccc1SCc1ccc(Cl)cc1)NNC(=O)c1ccc(Cl)cc1	0
O=c1cc(-c2ccccc2)nc2cc(-c3ccccc3)[nH]n12	0
Clc1ccccc1OCc1nc(-c2ccccc2)no1	0
COc1ccccc1C1Nc2ccccc2NC2=C1C(=O)CC(c1ccc(Cl)cc1)C2 (configuration not stated)	4.3
COc1cc(/C=N/N=C/c2ccccc2O)cc(OC)c1OC	7.4
COc1ccc(OC2C(=O)N(CCc3ccc(Cl)cc3)C2c2ccc3c(c2)OCO3)cc1 (configuration not stated)	4.9
CCc1ccc(NC2CC(=O)N(c3ccc(C)cc3Br)C2=O)cc1 (configuration not stated)	3.3
Cc1cccnc1NC(=S)Nc1cccc(C(F)(F)F)c1	0
COC(=O)COc1ccc2c(=O)c(Oc3ccccc3Br)c(C(F)(F)F)oc2c1	3.52
COc1cc2c(cc1OC)CN(C(=O)CSc1nnc3ccc4ccccc4n13)CC2	0
Cc1cc(N=C(N)N=C(N)N)ccc1Br	0
COc1cccc(NC(=O)NCCN2CCN=C2C)c1	0
COc1ccc(/C=N/N=C/c2ccc(OC)c(OC)c2)cc1OC	0

Compound activity from PubChem.
